These results are taken from the supplement of paper PMC5919970.

This assay concerns TYKNU. Put plainly: fractional viability relative to vehicle; TYKNU is a high-grade serous ovarian cancer line; higher = less growth inhibition. To be noted: 72 h, genotype: OPA1 knockout (sgOPA1 #2). In outline:
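TYKNU control cells or lentiCRISPRv2 knockout derivatives were seeded at 500 cells per well into drug-stamped 384-well plates holding a ~2100-compound library at 2 or 10 μM, in duplicate. Cells were grown at 37 °C in 5% CO2 in RPMI 1640 with 10% FBS, and drug treatment lasted 72 h. Viability was read by Cell Titer Glo luminescence. Duplicate treatment wells were averaged and normalised to duplicate control wells from the same plate position.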

Structures can show the parent of a compound that is named as a salt. The full ranking holds about 2,000 compounds; the median of “fractional viability relative to vehicle” is about 0.92, and the lowest 2% start at about 0.11. This is one part of a sample in which the lowest values are shown more often than they occur.

For the molecule `COc1cc(OC)c(OC)cc1C=O` [Asaraldehyde], the fractional viability (2uM) is 1.16 and the fractional viability (10uM) was 1.15.

Consider `CCCN1CCO[C@@H]2c3cc(O)ccc3OC[C@H]21`, for which the fractional viability came out at 0.95 (2uM) and 1.01 (10uM).

For `CN1[C@@H]2C[C@@H](OC(=O)[C@H](CO)c3ccccc3)C[C@H]1[C@@H]1O[C@@H]12` [Scopolamine HBr], the fractional viability came out at 1.29 (2uM) and 0.892 (10uM).

On to `CN1CCN(c2nc3ccccc3nc2Cl)CC1`, for which the fractional viability by setting is: (2uM) 1.15; (10uM) 0.988.

Consider `C=CC[C@]1(O)CC[C@H]2[C@@H]3CCC4=CC(=O)CCC4=C3C=C[C@@]21C` [Altrenogest], for which the fractional viability (2uM) was 0.97 and the fractional viability (10uM) came to 0.84.

Turning to `O=C(Oc1ccc([N+](=O)[O-])cc1)N1CCC(C(O)(c2ccc3c(c2)OCO3)c2ccc3c(c2)OCO3)CC1`, the fractional viability reads like this: (2uM) 0.994; (10uM) 0.739.

In turn, `CN[C@@H]1C[C@H]2O[C@@](C)([C@@H]1OC)n1c3ccccc3c3c4c(c5c6ccccc6n2c5c31)C(=O)NC4` [Staurosporine] returned a fractional viability (2uM) of 0.264 and a fractional viability (10uM) of 0.0922.

Molecule `CN1[C@@H]2CC(O)C[C@H]1[C@@H]1O[C@@H]12` (stereo partly specified) [Scopine] returned a fractional viability (2uM) of 0.96 and a fractional viability (10uM) of 0.768.

Regarding `CN1CCC(c2c[nH]c3ccc(O)cc23)CC1`, the fractional viability is, setting by setting: (2uM) 0.838; (10uM) 0.922.

`c1cc2c(cc1[C@H]1OC[C@H]3[C@@H]1CO[C@@H]3c1ccc3c(c1)OCO3)OCO2` [Sesamin]: the fractional viability is, setting by setting: (2uM) 1.06; (10uM) 0.894.

With `C1=C2CCCN[C@H]2[C@@H]2C[C@H]1[C@H]1CCCCN1C2` [Aloperine], the fractional viability reads like this: (2uM) 1.02; (10uM) 0.89.

As to `C[C@@H]1CC[C@@]2(OC1)O[C@H]1C[C@H]3[C@@H]4CC=C5C[C@@H](O[C@@H]6O[C@H](CO)[C@@H](O[C@@H]7O[C@@H](C)[C@H](O)[C@@H](O)[C@H]7O)[C@H](O)[C@H]6O[C@@H]6O[C@@H](C)[C@H](O)[C@@H](O)[C@H]6O)CC[C@]5(C)[C@H]4CC[C@]3(C)[C@H]1[C@@H]2C` [Dioscin], the fractional viability came out at 0.289 (2uM) and 0.0918 (10uM).

`CC(=O)O[C@H]1C[C@@H]2CC[C@@H]3[C@H](CC[C@@]4(C)[C@H]3C[C@H]([N+]3(C)CCCCC3)[C@@H]4OC(C)=O)[C@@]2(C)C[C@@H]1[N+]1(C)CCCCC1` [Pancuronium dibromide] had a fractional viability (2uM) of 1 and a fractional viability (10uM) of 0.976.

With `CCOc1ccccc1-n1c(C(C)N2CCN(C(=O)COc3ccc(Cl)cc3)CC2)nc2ccccc2c1=O` (stereo unspecified) [Erastin], the fractional viability amounted to 0.45 (2uM) and 0.0976 (10uM).

Take `Cc1cc(SCc2sc(-c3ccc(C(F)(F)F)c(F)c3)nc2C)ccc1OCC(=O)O`: the fractional viability (2uM) was 0.824 and the fractional viability (10uM) is 0.75.

With `CC1(C)CC(O)CC(C)(C)N1[O]` [Tempol], the fractional viability by setting is: (2uM) 0.982; (10uM) 1.06.

Take `COC[C@H]1OC(=O)c2coc3c2[C@@]1(C)C1=C(C3=O)[C@@H]2CCC(=O)[C@@]2(C)C[C@H]1OC(C)=O` [Wortmannin]: the fractional viability worked out at 0.744 (2uM) and 0.149 (10uM).

The molecule `Nc1nc(N)nc(NC2CC2)n1` [Cyromazine] showed a fractional viability (2uM) of 1.01 and a fractional viability (10uM) of 0.994.

In the case of `C[N+]1(C)[C@@H]2C[C@@H](OC(=O)[C@H](CO)c3ccccc3)C[C@H]1[C@@H]1O[C@@H]12` [Methscopolamine], the fractional viability runs as follows: (2uM) 0.982; (10uM) 0.966.

`C[C@H]1CNCCc2ccc(Cl)cc21` [Lorcaserin HCl] showed a fractional viability (2uM) of 1.04 and a fractional viability (10uM) of 1.02.

Regarding `O=C1CC[C@@]2(O)[C@H]3Cc4ccc(O)c5c4[C@@]2(CCN3CC2CC2)[C@H]1O5` [Naltrexone HCl], the fractional viability reads like this: (2uM) 1.07; (10uM) 1.12.

In turn, `CC[C@@H]1/C=C/C=C/C[C@H](C)[C@H](O)[C@](C)(O)C(=O)[C@H](C)[C@@H](O)[C@H](C)C(=O)[C@H](C)[C@@H](O)[C@H](C)/C=C/C(=O)O[C@H]2[C@@H](C)[C@@H](CC1)O[C@@]1(CC[C@@H](C)[C@@H](C[C@H](C)O)O1)[C@@H]2C` [Oligomycin A] showed a fractional viability (2uM) of 1.01 and a fractional viability (10uM) of 0.871.

For `CCNC(=O)C[C@@H]1N=C(c2ccc(Cl)cc2)c2cc(OC)ccc2-n2c(C)nnc21`, the fractional viability was 0.715 (2uM) and 0.794 (10uM).
